Measured values taken from PubChem BioAssay AID1159580 (chemical genetic matrix, 2015).
The whole screen tested about 5,500 compounds, of which about 2,000 (36%) were called active. Not shown: some 18% with an inconclusive outcome. No stated cut-off is given here; in the data, active means normalized growth mostly below about 0.91 (no sharp cut-off); inconclusive means no clear call, values can overlap the other calls; inactive means mostly above about 0.92. This is one part of the list.

Assay: chemical genetic growth profiling, strain panel (AID 1159580);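 further: tested at 20 µM; growth read once vehicle control cultures reached saturation at 30 °C; 1 = growth at the plate median or of vehicle wells; lower values mean less growth of the strain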
Conditions: growth OD

Measured: normalized growth

CC(=O)Oc1ccc(Cl)c2cccnc12
active: S. cerevisiae deletion strains, locus YJL187C, strain SWE1, active compounds read low 0.0588 | S. cerevisiae deletion strains, locus YJR043C, strain POL32, active compounds read low 0.0605 | S. cerevisiae deletion strains, locus YJR075W, strain HOC1, active compounds read low 0.0612 | S. cerevisiae deletion strains, locus YKL009W, strain mrt4, active compounds read low 0.0837 | S. cerevisiae deletion strains, locus YKL068W, active compounds read low 0.061 | S. cerevisiae deletion strains, locus YKL085W, strain MDH1 (second series), active compounds read low 0.0554 | S. cerevisiae deletion strains, locus YKL085W, strain MDH1, active compounds read low 0.0554 | S. cerevisiae deletion strains, locus YKL160W, strain elf1, active compounds read low 0.058 | S. cerevisiae deletion strains, locus YKL190W, strain CNB1, active compounds read low 0.0452 | S. cerevisiae deletion strains, locus YKR001C, strain vps1, active compounds read low 0.0643 | S. cerevisiae deletion strains, locus YKR026C, strain gcn3, active compounds read low 0.0619 | S. cerevisiae deletion strains, locus YKR091W, strain srl3, active compounds read low 0.0618 | S. cerevisiae deletion strains, locus YLL001W, strain dnm1, active compounds read low 0.0631 | S. cerevisiae deletion strains, locus YLL026W, active compounds read low 0.0596 | S. cerevisiae deletion strains, locus YLL041C, strain sdh2, active compounds read low 0.0561 | S. cerevisiae deletion strains, locus YLR027C, strain aat2, active compounds read low 0.0554 | S. cerevisiae deletion strains, locus YLR039C, strain RIC1, active compounds read low 0.0795 | S. cerevisiae deletion strains, locus YLR058C, strain SHM2, active compounds read low 0.0497 | S. cerevisiae deletion strains, locus YLR102C, strain apc9, active compounds read low 0.0628 | S. cerevisiae deletion strains, locus YLR221C, strain rsa3, active compounds read low 0.061 | S. cerevisiae deletion strains, locus YLR258W, strain gsy2, active compounds read low 0.0582 | S. cerevisiae deletion strains, locus YLR262C, strain YPT6 (second series), active compounds read low 0.0745 | S. cerevisiae deletion strains, locus YLR262C, strain YPT6, active compounds read low 0.0956 | S. cerevisiae deletion strains, locus YLR268W, strain sec22, active compounds read low 0.0707 | S. cerevisiae deletion strains, locus YLR320W, strain mms22, active compounds read low 0.074 | S. cerevisiae deletion strains, locus YLR330W, strain CHS5, active compounds read low 0.0507 | S. cerevisiae deletion strains, locus YLR342W, strain FKS1 (second series), active compounds read low 0.0702 | S. cerevisiae deletion strains, locus YLR342W, strain FKS1, active compounds read low 0.0632 | S. cerevisiae deletion strains, locus YLR357W, strain rsc2, active compounds read low 0.13 | S. cerevisiae deletion strains, locus YLR370C, strain arc18, active compounds read low 0.0627 | S. cerevisiae deletion strains, locus YLR371W, strain rom2, active compounds read low 0.0668 | S. cerevisiae deletion strains, locus YLR384C, strain iki3, active compounds read low 0.0595 | S. cerevisiae deletion strains, locus YLR418C, strain cdc73, active compounds read low 0.101 | S. cerevisiae deletion strains, locus YML016C, strain PPZ1, active compounds read low 0.0485 | S. cerevisiae deletion strains, locus YML032C, strain rad52, active compounds read low 0.0749 | S. cerevisiae deletion strains, locus YML120C, strain ndi1, active compounds read low 0.0578 | S. cerevisiae deletion strains, locus YML124C, strain tub3, active compounds read low 0.0617 | S. cerevisiae deletion strains, locus YMR058W, strain fet3, active compounds read low 0.0625 | S. cerevisiae deletion strains, locus YMR078C, strain ctf18, active compounds read low 0.0737 | S. cerevisiae deletion strains, locus YMR125W, strain sto1, active compounds read low 0.081 | S. cerevisiae deletion strains, locus YMR129W, active compounds read low 0.0589 | S. cerevisiae deletion strains, locus YMR205C, strain PFK2, active compounds read low 0.0841 | S. cerevisiae deletion strains, locus YMR223W, strain ubp8, active compounds read low 0.069 | S. cerevisiae deletion strains, locus YMR231W, strain pep5, active compounds read low 0.0641 | S. cerevisiae deletion strains, locus YMR307W, strain GAS1, active compounds read low 0.122 | S. cerevisiae deletion strains, locus YNL067W, strain RPL9B, active compounds read low 0.0485 | S. cerevisiae deletion strains, locus YNL071W, strain lat1, active compounds read low 0.0618 | S. cerevisiae deletion strains, locus YNL153C, strain GIM3, active compounds read low 0.048 | S. cerevisiae deletion strains, locus YNL209W, strain ssb2, active compounds read low 0.0585 | S. cerevisiae deletion strains, locus YNL233W, strain BNI4, active compounds read low 0.0581 | S. cerevisiae deletion strains, locus YNL248C, strain rpa49, active compounds read low 0.0904 | S. cerevisiae deletion strains, locus YNL250W, strain rad50, active compounds read low 0.127 | S. cerevisiae deletion strains, locus YNL271C, strain bni1, active compounds read low 0.0631 | S. cerevisiae deletion strains, locus YNL298W, strain CLA4, active compounds read low 0.0622 | S. cerevisiae deletion strains, locus YNL307C, strain MCK1, active compounds read low 0.0688 | S. cerevisiae deletion strains, locus YNL322C, strain KRE1 (second series), active compounds read low 0.0653 | S. cerevisiae deletion strains, locus YNR049C, strain mso1, active compounds read low 0.06 | S. cerevisiae deletion strains, locus YNR052C, strain pop2, active compounds read low 0.0622 | S. cerevisiae deletion strains, locus YOL147C, strain pex11, active compounds read low 0.0595 | S. cerevisiae deletion strains, locus YOR001W, strain rrp6, active compounds read low 0.0713 | S. cerevisiae deletion strains, locus YOR061W, strain CKA2, active compounds read low 0.0492 | S. cerevisiae deletion strains, locus YOR069W, strain VPS5, active compounds read low 0.0514 | S. cerevisiae deletion strains, locus YOR070C, strain gyp1, active compounds read low 0.0596 | S. cerevisiae deletion strains, locus YOR080W, strain dia2, active compounds read low 0.064 | S. cerevisiae deletion strains, locus YOR083W, strain WHI5, active compounds read low 0.0594 | S. cerevisiae deletion strains, locus YOR106W, strain vam3, active compounds read low 0.0646 | S. cerevisiae deletion strains, locus YOR136W, strain idh2, active compounds read low 0.0755 | S. cerevisiae deletion strains, locus YOR144C, strain elg1, active compounds read low 0.0602 | S. cerevisiae deletion strains, locus YOR184W, strain ser1, active compounds read low 0.0785 | S. cerevisiae deletion strains, locus YOR265W, strain rbl2, active compounds read low 0.0601 | S. cerevisiae deletion strains, locus YOR270C, strain vph1, active compounds read low 0.104 | S. cerevisiae deletion strains, locus YOR290C, strain snf2, active compounds read low 0.0601 | S. cerevisiae deletion strains, locus YOR316C, strain cot1, active compounds read low 0.0595 | S. cerevisiae deletion strains, locus YPL051W, strain arl3, active compounds read low 0.0618 | S. cerevisiae deletion strains, locus YPL055C, strain LGE1, active compounds read low 0.0661 | S. cerevisiae deletion strains, locus YPL078C, strain atp4, active compounds read low 0.0648 | S. cerevisiae deletion strains, locus YPL106C, strain sse1, active compounds read low 0.0984 | S. cerevisiae deletion strains, locus YPL240C, strain hsp82, active compounds read low 0.0604 | S. cerevisiae deletion strains, locus YPL241C, strain CIN2, active compounds read low 0.0494 | S. cerevisiae deletion strains, locus YPR119W, strain clb2, active compounds read low 0.0672 | S. cerevisiae deletion strains, locus YPR141C, strain kar3, active compounds read low 0.0666 | S. cerevisiae deletion strains, locus YPR163C, strain tif3, active compounds read low 0.0706 | S. cerevisiae deletion strains, locus YPR167C, strain met16, active compounds read low 0.0624 | S. cerevisiae deletion strains, strain wtn01, active compounds read low 0.0713 | S. cerevisiae strains, strain wild type, active compounds read low 0.0465
inactive: S. cerevisiae deletion strains, locus YOL012C, strain htz1 0.23
